# RORg inh: inhibitors of mouse ROR gamma transcriptional activity; Potency, µM (highest dose often 53.6 µM), without a hit: at the top dose activity change, negative = inhibition, usual class: inhibitors; 310,000 compounds, 5.4% hits; Drosophila S2 Gal4-RORgamma UAS-luciferase reporter, 20 h; P51450; note: % is set by controls: 0 for no effect and ±100 for the full control effect; nearly all actives have a fitted effect of over 60% in size
# Target sequence (P51450 whole entry, looked up, the tested form may be a part): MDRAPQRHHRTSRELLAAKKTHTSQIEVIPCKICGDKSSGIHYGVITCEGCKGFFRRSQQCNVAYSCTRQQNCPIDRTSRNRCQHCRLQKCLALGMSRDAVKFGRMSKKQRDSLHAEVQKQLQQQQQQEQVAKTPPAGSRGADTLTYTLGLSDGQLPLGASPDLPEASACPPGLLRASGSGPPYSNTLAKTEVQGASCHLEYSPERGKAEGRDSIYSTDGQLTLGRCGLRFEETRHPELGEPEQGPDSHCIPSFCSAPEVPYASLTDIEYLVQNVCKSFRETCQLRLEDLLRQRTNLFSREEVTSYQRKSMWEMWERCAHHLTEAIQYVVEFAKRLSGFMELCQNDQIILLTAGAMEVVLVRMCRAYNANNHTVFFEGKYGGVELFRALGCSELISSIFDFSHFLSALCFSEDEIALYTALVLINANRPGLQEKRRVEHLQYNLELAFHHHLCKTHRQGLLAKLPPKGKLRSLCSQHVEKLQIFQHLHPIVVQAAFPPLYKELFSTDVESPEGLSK
#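 ROR gamma transcriptional activity was tracked as Gal4-UAS luciferase output in stably transfected Drosophila Schneider cells, with compound added 1 hr before 700 uM copper sulfate induction and a 20 hr ambient-temperature incubation.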
# GLP1R inv ag: acts as inverse agonist at human GLP-1 receptor; Potency, µM (series often up to 38.3 µM), without a hit: top-dose activity change, negative = inhibition, hits mostly inhibitors; HEK293 GLP-1R CRE-luciferase, luminescence, 24 h; GLP-1R form is constitutively active; P43220; 410,000 compounds, 1.6% hits; note: % is set by controls: 0 for no effect and ±100 for the full control effect; nearly all actives have a fitted effect of over 55% in size
#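 Constitutively active GLP-1R drives a cAMP-responsive luciferase in stably transfected HEK293 cells; test compounds are added after overnight (12 h) attachment and left 24 hr, and signal loss in luminescence marks inhibition.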
# HEK293 tox: cytotoxicity counter-screen for GLP-1 receptor inverse agonists | 410,000 compounds, 0.13% hits | HEK293 cAMP-luciferase reporter cells, luminescence, 24 h | AID 624418 | Potency, µM (series often up to 38.3 µM), inactives show top-dose activity change, negative = inhibition, usual class: inhibitors;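 note: loss of luciferase light is scored as toxicity; % is set by controls: 0 for no effect and ±100 for the full control effect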
#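 To flag toxic compounds, the library was rerun on cells for 24 hr at 37 deg C and 5% CO2. Viability-linked luminescence was captured 12 min after adding luciferase detection reagent.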
# GLP1R ag: GLP-1 receptor (human) agonism; 380,000 compounds, 0.007% hits; Potency, µM (titrated, usually from 45.6 µM), for inactives: top-dose activation, hits mostly activators; AID 624172; HEK293 GLP-1R CRE-luciferase, luminescence, 4-6 h; cells express a hypersensitive GLP-1R form; note: % of control where 0% means no effect
# VP16 counter: inhibits Gal4-VP16 luciferase reporter, ROR gamma counter-screen | Drosophila S2 Gal4-VP16 UAS-luciferase, luminescence, 20 h | Potency, µM (titrated, usually from 53.6 µM), for the others: at the top dose activity, negative = inhibition, usual class: inhibitors | 310,000 compounds, 3.5% hits;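 note: Gal4-VP16 expression switched on by copper sulfate through the metallothionein promoter; % is set by controls: 0 for no effect and ±100 for the full control effect; nearly all actives have a fitted effect of over 50% in size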
# Numbers without * were called inactive; ? = inconclusive; nt = no result shown; [ ] = another dose, or the depositor's remark. An excerpt weighted towards active compounds, which were near 5.9% of everything screened. Calls come from the whole dose curve; as a rule, active = well fitted curve in the direction sought with a large enough effect; inconclusive = small, poorly fitted or top-dose-only effect, or another doubt; inactive = no such curve, though single readings can be large; an effect the other way counts as inactive or inconclusive. Potency is the fitted concentration of half-maximal effect.
SMILES,RORg inh,GLP1R inv ag,HEK293 tox,GLP1R ag,VP16 counter
COc1ccc(NC(=S)Nc2ncccc2C)c(OC)c1,3.2µM*,2%,1%,2%,10µM*
COc1ccc(-c2ccc(C3C4C=CCCC4(C)C(=O)N3Cc3ccccc3)c(F)c2)cc1 (configuration not stated),2%,nt,nt,nt,?
O/N=C/c1cn(-c2ccccc2)nc1-c1cccnc1,12%,6%,0%,10%,1%
COc1cc(NC(=S)N(C)C)c(OC)cc1Cl,-5%,-37%,2%,1%,-6%
CCC(C)c1ccc(NC(=S)NCc2cccs2)cc1 (configuration not stated),7.1µM*,?,-15%,0%,11µM*
CCOC(=O)c1c(-c2cccc([N+](=O)[O-])c2)csc1NC(=O)CCCOc1ccccc1,?,22%,-15%,7%,8.9µM*
Cc1ccc(Sc2ncnc3onc(C)c23)cc1,10µM*,?,-1%,-37%,22µM*
COc1ccccc1N1CCN(C(=O)CSc2nc3ccccc3nc2Cc2ccc(F)cc2)CC1,nt,55%,28%,nt,nt
COc1ccccc1CN(Cc1nc2ccccc2c(=O)[nH]1)C(=O)Nc1ccccc1,10µM*,-41%,?,3%,?
Cn1c(/C(C#N)=C(\O)c2ccc(S(=O)(=O)N3CCCCC3)cc2)nc2ccccc21,4.5µM*,2%,4%,-1%,10µM*
COc1cccc(Nc2ncc3nc(-c4ccccc4)c(=O)n(Cc4cccs4)c3n2)c1,0%,nt,nt,nt,-6%
O=C(CN1CCc2ccccc2C1)Nc1ccccc1C(F)(F)F,22%,?,8%,7%,7%
Cc1ccc(-c2csc(N3CCC[C@@H]3C(=O)NCCn3c(-c4ccncc4)nc4ccccc43)n2)cc1,-34%,13µM*,-54%,-4%,?
COc1cc(SC)ccc1C(=O)N(CC(=O)Nc1ccccc1Br)Cc1ccco1,nt,10µM*,0%,16%,nt
CCN1CCC[C@@H]1CNC(=O)c1cc(S(=O)(=O)CC)ccc1OC,nt,nt,nt,0%,nt
C=CCn1c(C)cc(C(=O)CSc2nc3ccccc3c(=O)[nH]2)c1C,-16%,3%,-15%,-8%,?
CCCCNC(=O)CC1Nc2ccccc2NC1=O (configuration not stated),-21%,-16%,0%,4%,-12%
CC(C)(C)c1ccc(S(=O)(=O)N2CCN(Cc3noc(CCC(=O)N4CCCCC4)n3)CC2)cc1,nt,-27%,14%,nt,nt
Clc1ccccc1Nc1ncnc2c1nc1n2CCCCC1,nt,18%,4%,1%,nt
CCOC(=O)CNC(=O)CSc1nnc(SCC(=O)NCC(=O)OCC)s1,-16%,4%,11%,-7%,3%
COc1ccc(/C(C)=N/Nc2cccc(C(=O)O)c2)cc1OC,-3%,42%,17%,0%,-23%
NC(=O)N/N=C/c1ccc([N+](=O)[O-])o1,-22%[10 µM],28%,-26%,4%,?
CCC(=O)OCCNc1cc(SCCC(=O)OC)c2nonc2c1[N+](=O)[O-],-11%,10%,?,-31%,?
Cc1nc(SCc2nc3ccccc3[nH]2)c2oc3ccccc3c2n1,14µM*,?,-17%,1%,?
Cc1cc(N/N=C/c2ccccc2Br)nc2ccccc12,0.56µM*,?,?,0%,16µM*
COc1ccc(C=NNC(=S)NN=Cc2ccc(OC)c(OC)c2)cc1OC,nt,112%,0%,?,nt

# Screening results from PubChem BioAssay.
